# Reference: PubChem BioAssay (NCI)
# This is part of a sample that, as a whole, favours compounds with a hit. Of some 83,000 tested, about 20% had one in any assay.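 Values shown are percent growth following 48 h exposure of cells in 96-well plates to a single concentration of compound; below 10 was considered active.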 Unmarked numbers belong to inactive results. Activity calls are given as the source filed them.
# Key:
# Assay in all cases: NCI-60 one-dose screen, 48 h (100 = growth as untreated, 0 = no growth, -100 = all killed)
# Conditions in all cases: 10 µM unless noted
# HCT-15 colon = test system: HCT-15 colon
# HT29 colon = test system: HT29 colon
# SNB-75 CNS = test system: SNB-75 CNS
# SNB-19 CNS = test system: SNB-19 CNS
# U251 CNS = test system: U251 CNS
# SK-MEL-5 melanoma = test system: SK-MEL-5 melanoma
# UACC-62 melanoma = test system: UACC-62 melanoma
# LOX IMVI melanoma = test system: LOX IMVI melanoma
# SK-MEL-28 melanoma = test system: SK-MEL-28 melanoma
# SK-MEL-2 melanoma = test system: SK-MEL-2 melanoma
# EKVX NSCLC = test system: EKVX NSCLC
# SN12C renal = test system: SN12C renal
# UO-31 renal = test system: UO-31 renal
# TK-10 renal = test system: TK-10 renal
# ACHN renal = test system: ACHN renal
# CAKI-1 renal = test system: CAKI-1 renal
# A498 renal = test system: A498 renal
# CCRF-CEM leukemia = test system: CCRF-CEM leukemia
# MOLT-4 leukemia = test system: MOLT-4 leukemia
SMILES,growth (HCT-15 colon),growth (HT29 colon),growth (SNB-75 CNS),growth (SNB-19 CNS),growth (U251 CNS),growth (SK-MEL-5 melanoma),growth (UACC-62 melanoma),growth (LOX IMVI melanoma),growth (SK-MEL-28 melanoma),growth (SK-MEL-2 melanoma),growth (EKVX NSCLC),growth (SN12C renal),growth (UO-31 renal),growth (TK-10 renal),growth (ACHN renal),growth (CAKI-1 renal),growth (A498 renal),growth (CCRF-CEM leukemia),growth (MOLT-4 leukemia)
COc1ccc(C(=O)COc2cccc(/C=C3\CSc4ccccc4C3=O)c2)cc1,-54.1% (active),-88.2% (active),91.6%,63.6%,-86.7% (active),-75.8% (active),-72% (active),-100% (active),-62.3% (active),-30.9% (active),70.7%,29.6%,18%,-5.8% (active),-35.8% (active),-47.9% (active),85.4%,-62.2% (active),-65.7% (active)
Fc1ccc2[nH]cc(SSc3c[nH]c4ccc(F)cc34)c2c1,25.8%,39.2%,64.1%,41.1%,13.8%,70%,63.8%,25.5%,75.6%,62.8%,14.2%,65.1%,21.5%,84.6%,55.1%,32.6%,35%,15.9%,14%
COc1ccc(-n2nc(C)c3c(Nc4ccc(NC(=O)Nc5cccc(C(F)(F)F)c5)cc4)ncnc32)cc1,2.47% (active),1.63% (active),-7.61% (active),12%,-49.7% (active),-66.5% (active),3.5% (active),-81.9% (active),11.6%,-21.1% (active),10.1%,22.5%,-44.9% (active),10.7%,-10.2% (active),-18.9% (active),48.5%,18.2%,8.98% (active)
Cc1cc(C)nc(SC2=C(Nc3cccc(Cl)c3C)C(=O)N(Cc3ccccc3)C2=O)n1,51.6% [30 µM],30.2% [30 µM],50.5% [30 µM],71.9% [30 µM],49.4% [30 µM],64.3% [30 µM],56.2% [30 µM],59% [30 µM],85.1% [30 µM],69.6% [30 µM],47.2% [30 µM],70.1% [30 µM],14.7% [30 µM],60.5% [30 µM],65.2% [30 µM],60.8% [30 µM],40.1% [30 µM],26.9% [30 µM],4.41% [30 µM] (active)
Cc1ccc(O)c(N2C(=NCc3ccco3)NS(=O)(=O)c3cnccc32)c1,112%,111%,106%,110%,100%,118%,96.7%,103%,107%,106%,101%,101%,91.2%,124%,106%,68.4%,109%,61.2%,87.9%
Cn1ccnc1C(=O)/C=C/c1ccccc1,20.4%,1.12% (active),12.9%,42.2%,25%,15%,43.1%,18.3%,30.1%,46.9%,-9.85% (active),41.6%,-33.7% (active),15.3%,33%,11.7%,-15.9% (active),9.1% (active),70%
Cn1c(=O)[nH]c(=O)c2nc(CCC(=O)NCCC(=O)O)c(=O)[nH]c21,106%,106%,89%,104%,98.2%,103%,105%,98.6%,103%,106%,106%,99.5%,86.6%,106%,101%,93.5%,114%,109%,106%
COc1cc(-c2ccc3c(c2)NC(=O)/C3=C\c2ccc[nH]2)ccc1O,14.1%,18.9%,47.2%,34.8%,15.4%,-27.5% (active),32.2%,-8.36% (active),37.5%,31.4%,35.6%,27.5%,14.5%,35.7%,11.6%,11.2%,64%,12.3%,10.3%
CN(C)S(=O)(=O)c1cccc(-c2nc3sc4c(c3c(=O)[nH]2)CCCC4)c1,115%,19.5%,-12.3% (active),53.5%,1.85% (active),77.3%,71.1%,174%,82.2%,36.9%,56.1%,28.3%,29.6%,-20.5% (active),96.5%,65.5%,-29.8% (active),35.5%,56.9%
CN(CCCCCl)P(=O)(OCc1ccc([N+](=O)[O-])o1)C(F)(F)c1ccc(CC(=O)NC[C@@H](O)/C=C\[C@@H](O)[C@H](CO)Cc2ccccc2)cc1 (stereo not given in full),96.2%,77%,95.4%,102%,93.7%,97.1%,74.4%,60.4%,97.8%,66.5%,99.3%,98.8%,88.9%,113%,94%,104%,83.8%,70.7%,93.5%
C#CCOc1ccc2ncnc(Nc3cccc(CNC(=O)CCl)c3)c2c1,45.2% [8.25 µM],35% [8.25 µM],15.5% [8.25 µM],60.7% [8.25 µM],10.1% [8.25 µM],14.5% [8.25 µM],40.3% [8.25 µM],53.9% [8.25 µM],69% [8.25 µM],49.6% [8.25 µM],58.7% [8.25 µM],30.3% [8.25 µM],39.8% [8.25 µM],38% [8.25 µM],37.8% [8.25 µM],39.6% [8.25 µM],-1.38% [8.25 µM] (active),14.4% [8.25 µM],15.1% [8.25 µM]
O=C(CN(C(=O)Cn1c(=O)n2nnnc2c2ccccc21)c1ccccc1C(F)(F)F)Nc1ccc(C(F)(F)F)cc1,102%,110%,91%,95.6%,99.1%,102%,101%,98.9%,108%,105%,101%,100%,81.1%,111%,102%,99.2%,116%,107%,104%
COc1ccc(S(=O)(=O)N2CC3(COC3)C2)cc1NC(=O)c1[nH]c(C)c2c1CCCCC2=O,70.1%,19.2%,19.4%,54.9%,62.8%,46.5%,23.4%,17.3%,73.7%,62.7%,58.2%,54.9%,40.4%,17.5%,60.4%,20%,69.8%,72.5%,76.4%
CCOc1nc(-c2ccccc2)cc2c(O)c(C(=O)N/N=C/c3ccc(O)cc3O)[nH]c(=O)c12,23.9%,48.3%,59.6%,43.2%,21.2%,21.9%,9.73% (active),-0.51% (active),60%,-8.71% (active),36.2%,39.1%,-13.2% (active),52.1%,9.99% (active),8.55% (active),65.3%,-33.9% (active),17.3%
O=C(NCCN1CCOCC1)Nc1ccc(-c2cc3c(Nc4ccc(Oc5cccc(C(F)(F)F)c5)c(Cl)c4)ncnc3s2)cc1,-56.2% (active),-69.2% (active),-48.4% (active),43.1%,0.383% (active),-90.9% (active),-40.3% (active),-86.6% (active),-49.8% (active),32%,20.8%,42.9%,-35.8% (active),49.8%,11.8%,8.01% (active),40.3%,3.33% (active),-4.36% (active)
